Bioassay records as filed in PubChem BioAssay.
Most compounds without a hit are left out; they make up all but 6.8% or so of the library.
KB-3-1 tox = qHTS assay for MDR1-selective chemotherapeutics: Primary screen using the parental adenocarcinoma cell KB-3-1. KB-3-1 viability, CellTiter-Glo ATP luminescence, 72 h. Potency, µM (titrated, usually from 46.1 µM), hits mostly cytotoxic. hit rate 1.4% among 400,000; also: % is scaled to controls: 0 for no effect and ±100 for the full control effect; nearly all actives have a fitted effect of over 60% in size
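Screening of KB-3-1 cells (DMEM, 10% FBS, phenol-red free) ran from lowest to highest compound concentration; after 72 h at 37 °C viability was read luminescently and curves fitted.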
MCF10A rereplic = A quantitative high throughput screen for small molecules that induce DNA re-replication in MCF 10a normal breast cells; MCF 10A DNA re-replication, Hoechst nuclear intensity, 48 h; Potency, µM (highest dose often 46.1 µM), for the others: top-dose activity, positive = re-replication, hits mostly activators; hit rate 2.9% among 350,000; also: % of control where 0% means no effect; nearly all actives have a fitted effect of over 50% in size
PINK1 expr mod = A Quantitative High throughput Screen to Identify Chemical Modulators of PINK1 Expression; PINK1 immunofluorescence, high-content cytometry, 24 h; AID 624263, 2012; hit rate 0.2% among 410,000; Potency, µM (top dose mostly 76.6 µM), inactives show top-dose activation (PINK1 increase), hits mostly activators; active = well fitted activation curve with a large enough effect; inconclusive = small, poorly fitted or top-dose-only effect; cell line not stated here; also: % of control where 0% means no effect; nearly all actives have a fitted effect of over 65% in size
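PINK1 protein level read as immunofluorescence by microplate cytometer in a fixed, stained stable cell line after 24 h exposure to five compound concentrations, with CCCP as control.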
PTAP TSG101 blk = qHTS Assay for Iinhibitors of HIV-1 Budding by Blocking the Interaction of PTAP/TSG101; Potency, µM (top dose mostly 115 µM), inactives show at the top dose activity change, negative = inhibition, usual class: inhibitors; AID 493005, 2010; 340,000 tested, under 10 active; Tumor susceptibility gene 101 protein (Homo sapiens), Q99816; Fluorescence polarization, FITC-PTAP peptide / Tsg101 binding; active = well fitted inhibition curve with a large enough effect in the main read-out, with a control signal flat, not every such curve was filed as active; inconclusive = small, poorly fitted or top-dose-only effect, or effect the other way, or a change in a side signal; inactive = no such curve, though single readings can be large or run the other way; also: % of control where 0% means no effect
Target sequence (Q99816 whole entry, looked up): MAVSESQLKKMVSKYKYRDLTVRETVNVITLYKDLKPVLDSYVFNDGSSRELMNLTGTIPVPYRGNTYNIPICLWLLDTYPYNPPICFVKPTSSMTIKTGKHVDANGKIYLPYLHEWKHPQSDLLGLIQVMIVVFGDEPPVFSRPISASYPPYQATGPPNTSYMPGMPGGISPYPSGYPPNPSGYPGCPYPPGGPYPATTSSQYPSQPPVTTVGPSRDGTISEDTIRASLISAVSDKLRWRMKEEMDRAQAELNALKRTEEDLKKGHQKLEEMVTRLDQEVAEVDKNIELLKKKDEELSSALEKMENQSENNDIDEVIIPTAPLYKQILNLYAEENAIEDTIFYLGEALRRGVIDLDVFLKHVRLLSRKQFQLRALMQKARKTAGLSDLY
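Compounds were pin-transferred onto Tsg101 binding domain (10 uM final) in HEPES pH 7.5 buffer, then FITC-PTAP peptide was added at 50 nM final. After 20 min at RT, polarization reported peptide displacement across a qHTS concentration series.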
SW480 rereplic = A quantitative high throughput screen for small molecules that induce DNA re-replication in SW480 colon adenocarcinoma cells; Potency, µM (titrated, usually from 46.1 µM), inactives show at the highest dose re-replication activation, actives largely listed as activators; AID 624297, 2012; hit rate 1.8% among 340,000; SW480 DNA re-replication, Hoechst DNA content imaging, 48 h; also: % of control where 0% means no effect; nearly all actives have a fitted effect of over 55% in size
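Hoechst fluorescence of nuclei (405 nm excitation, 500-530 nm emission) measured by plate-scanning imager after 48 hr compound exposure at 37 C; re-replication scored as increased number of nuclei with elevated intensity.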
KB-V1 cytotox = qHTS assay for MDR1-selective chemotherapeutics: Primary screen using the drug-selected MDR subline cells KB-V1; KB-V1 MDR cells viability, CellTiter-Glo, 72 h; Potency, µM (series often up to 46.1 µM), actives largely listed as cytotoxic; hit rate 3.4% among 400,000; AID 1347076, 2019; also: % is scaled to controls: 0 for no effect and ±100 for the full control effect; nearly all actives have a fitted effect of over 60% in size
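Following 72 h at 37 degrees C with compound, KB-V1 cell viability was read by CellTiter-Glo luminescence, medium being phenol-red-free DMEM plus 10% FBS; concentration-response parameters came from normalized, curve-fitted qHTS data.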
The depositor's hits bear a star; [ ] = remark or other dose. Unless noted, calls follow the shape of the dose curve; as a rule, active = well fitted curve in the direction sought with a large enough effect; inconclusive = small, poorly fitted or top-dose-only effect, or another doubt; inactive = no such curve, though single readings can be large; an effect the other way counts as inactive or inconclusive. Potency is read from the fitted curve at half-maximal effect.

Results for COc1ccc(C2c3c(ncn(CCCO)c3=N)Oc3ccc4ccccc4c32)cc1 (stereo not given) ?
KB-3-1 tox: inconclusive; MCF10A rereplic: inconclusive; PINK1 expr mod: -2%; PTAP TSG101 blk: -1%; SW480 rereplic: inconclusive; KB-V1 cytotox: inactive

How did CCC(C)(C)c1ccc(OCCCC[n+]2ccc(C)cc2)c(C(C)(C)CC)c1 do in these assays?
KB-3-1 tox: 12µM*; MCF10A rereplic: 23µM*; PINK1 expr mod: -3%; PTAP TSG101 blk: 0%; SW480 rereplic: 26%; KB-V1 cytotox: inactive

How did COc1ccc(NC(=O)C2CCCN(S(=O)(=O)c3cccs3)C2)cc1 (stereo not given) do in these assays?
KB-3-1 tox: inactive; PINK1 expr mod: 5%; KB-V1 cytotox: inactive

What do the screens show for `N/C(=C\C(=O)c1cc(Cl)ccc1O)C(Cl)(Cl)Cl`?
KB-3-1 tox: inconclusive; MCF10A rereplic: 12µM*; PINK1 expr mod: -1%; PTAP TSG101 blk: -8%; SW480 rereplic: 10µM*; KB-V1 cytotox: 7.3µM*

How did COc1ccc2c(Sc3ccccc3)c(C(=O)NCCCN3CCCCC3)[nH]c2c1 do in these assays?
PINK1 expr mod: 3%

What do the screens show for `CCCCCn1c(=O)[nH]c2cc(C(=O)NCCCN(C)Cc3ccccc3)ccc2c1=O`?
KB-3-1 tox: inconclusive; MCF10A rereplic: 28%; PINK1 expr mod: 4%; PTAP TSG101 blk: 0%; SW480 rereplic: inconclusive; KB-V1 cytotox: 21µM*

What do the screens show for `CNC(=S)N/N=C/c1c(C)c(C(=O)c2ccc(F)cc2)n2ccccc12`?
KB-3-1 tox: inactive; MCF10A rereplic: 16%; PINK1 expr mod: 16%; PTAP TSG101 blk: -6%; SW480 rereplic: 21%; KB-V1 cytotox: inactive

Results for CN(C)c1ccc(C2NC(=O)c3ccccc3N2)cc1 (stereo not given) ?
KB-3-1 tox: inconclusive; MCF10A rereplic: inconclusive; PINK1 expr mod: -1%; PTAP TSG101 blk: -1%; SW480 rereplic: inconclusive; KB-V1 cytotox: 13µM*

Results for Fc1ccc(-c2noc3ncnc(N4CCCCC4)c23)cc1 ?
KB-3-1 tox: inactive; PINK1 expr mod: 1%; KB-V1 cytotox: inactive

Results for COc1ccccc1C(=O)N1CCCC(c2nc(SCCN3CCOCC3)ncc2C)C1 (stereo not given) ?
PINK1 expr mod: 0%

How did CCn1c(=N)n(CC(O)COc2cccc(C)c2)c2ccccc21 (stereo not given) do in these assays?
KB-3-1 tox: inconclusive; MCF10A rereplic: inconclusive; PINK1 expr mod: -18%[38.3 µM]; PTAP TSG101 blk: -4%; SW480 rereplic: inconclusive; KB-V1 cytotox: inconclusive

How did NNC(=O)c1nn(-c2ccc(Cl)cc2)cc1O do in these assays?
KB-3-1 tox: inconclusive; MCF10A rereplic: 7%; PINK1 expr mod: inconclusive; PTAP TSG101 blk: -5%; SW480 rereplic: 21µM*; KB-V1 cytotox: inconclusive

What do the screens show for `CCN1C(=O)C(CC(=O)Nc2ccc(OC)cc2)N(Cc2cccnc2)C1=S` (stereo not given)?
KB-3-1 tox: inactive; MCF10A rereplic: -8%; PINK1 expr mod: 4%[38.3 µM]; PTAP TSG101 blk: 0%; SW480 rereplic: 1%; KB-V1 cytotox: inactive

How did CC1CCc2nc(NC(=O)CN3CCN(c4ccccc4)CC3)sc2C1 (stereo not given) do in these assays?
KB-3-1 tox: inactive; MCF10A rereplic: 7%; PINK1 expr mod: -1%; PTAP TSG101 blk: 2%; SW480 rereplic: -4%; KB-V1 cytotox: inactive

What do the screens show for `CCCN(CC(=O)Nc1ccccc1C)C(=O)C1CCN(c2ncnc3sc(C)c(C)c23)CC1`?
KB-3-1 tox: inactive; MCF10A rereplic: inconclusive; PINK1 expr mod: -1%; PTAP TSG101 blk: -5%; SW480 rereplic: 5%; KB-V1 cytotox: 21µM*

What do the screens show for `COc1ccc(C(C(=O)NC2CCCCC2)N(C(=O)Cc2c[nH]c3ccccc23)c2ccccc2C)cc1OC` (stereo not given)?
KB-3-1 tox: inactive; MCF10A rereplic: 10%; PINK1 expr mod: 1%; PTAP TSG101 blk: -1%; SW480 rereplic: 29%; KB-V1 cytotox: inconclusive

Results for O=C(NCCN1C(=O)S/C(=C\c2ccccc2F)C1=O)C1=COCCO1 ?
KB-3-1 tox: inconclusive; MCF10A rereplic: 2.6µM*; PINK1 expr mod: 3%; PTAP TSG101 blk: -2%; SW480 rereplic: 4.1µM*; KB-V1 cytotox: 9.2µM*

What do the screens show for `O=C(COc1ccccc1Cl)N(Cc1ccco1)Cc1ccco1`?
PINK1 expr mod: 0%

Results for COc1cccc(N2C(=O)CSC23C(=O)N(Cc2ccccc2F)c2ccccc23)c1 (stereo not given) ?
KB-3-1 tox: inactive; PINK1 expr mod: 0%; KB-V1 cytotox: inconclusive

What do the screens show for `Cc1nonc1CN(C)C(=O)C1CC12CCN(C(=O)/C=C/c1cccc(Cl)c1)CC2` (stereo not given)?
PINK1 expr mod: 0%

How did CC(=O)Nc1ccc(NC(=O)C2(C)Cc3c(-c4cccc(NC(C)=O)c4)ccnc3O2)cc1 (stereo not given) do in these assays?
KB-3-1 tox: inactive; PINK1 expr mod: 1%; KB-V1 cytotox: inactive

What do the screens show for `Cc1ccc(C(=O)N/N=C/c2ccc(-c3cccc(C(F)(F)F)c3)o2)cn1`?
KB-3-1 tox: 6.5µM*; MCF10A rereplic: 9.2µM*; PINK1 expr mod: 17%; PTAP TSG101 blk: 0%; SW480 rereplic: 7.3µM*; KB-V1 cytotox: 8.2µM*

Results for CCC(Cn1nnc2ccccc2c1=O)NC(=O)Nc1ccc(C)c(C)c1 (stereo not given) ?
PINK1 expr mod: -1%

How did CC1=C(C(=O)OCC2CCCO2)C(c2cccc(C(F)(F)F)c2)C2=C(CC(c3ccco3)CC2=O)N1 (stereo not given) do in these assays?
KB-3-1 tox: 16µM*; MCF10A rereplic: inconclusive; PTAP TSG101 blk: -5%; SW480 rereplic: inconclusive; KB-V1 cytotox: inconclusive

How did C(=C\c1ccccc1)/CSc1nnc(-c2ccccc2)n1Cc1ccco1 do in these assays?
KB-3-1 tox: inactive; MCF10A rereplic: 5.2µM*; PINK1 expr mod: 1%[38.3 µM]; SW480 rereplic: 23µM*; KB-V1 cytotox: 18µM*
